This is a sample that favours compounds with a hit; in the whole collection about 7.4% have one here.
Rab9 promoter act – activators of Rab9 promoter | Huh7 Rab9 promoter-luciferase reporter, luminescence, 24 h | actives 2.8% (n = 320,000) | Potency, µM (highest dose often 9.22 µM), for inactives: at the highest dose activation, negative = inhibition, actives largely listed as activators; note: % of control where 0% means no effect; nearly all actives have a fitted effect of over 60% in size
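Huh7 reporter line, Rab9 promoter upstream of luciferase. Compound exposure 24 h at 37 °C in reduced-serum medium with 10% FBS. Read-out: luminescence.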
FLuc modulator – inhibits or activates purified firefly luciferase, miR-21 counter-screen. P08659. purified FLuc, Km substrates, luminescence inhibition. Potency, µM (titrated, usually from 57.5 µM), without a hit: at the highest dose activity change, negative = inhibition, usual class: inhibitors. actives 6.9% (n = 360,000). AID 588342;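 note: plate controls were vehicle for no effect and reference inhibitor for full effect; nearly all actives have a fitted effect of over 55% in size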
Target sequence (P08659 whole entry, looked up): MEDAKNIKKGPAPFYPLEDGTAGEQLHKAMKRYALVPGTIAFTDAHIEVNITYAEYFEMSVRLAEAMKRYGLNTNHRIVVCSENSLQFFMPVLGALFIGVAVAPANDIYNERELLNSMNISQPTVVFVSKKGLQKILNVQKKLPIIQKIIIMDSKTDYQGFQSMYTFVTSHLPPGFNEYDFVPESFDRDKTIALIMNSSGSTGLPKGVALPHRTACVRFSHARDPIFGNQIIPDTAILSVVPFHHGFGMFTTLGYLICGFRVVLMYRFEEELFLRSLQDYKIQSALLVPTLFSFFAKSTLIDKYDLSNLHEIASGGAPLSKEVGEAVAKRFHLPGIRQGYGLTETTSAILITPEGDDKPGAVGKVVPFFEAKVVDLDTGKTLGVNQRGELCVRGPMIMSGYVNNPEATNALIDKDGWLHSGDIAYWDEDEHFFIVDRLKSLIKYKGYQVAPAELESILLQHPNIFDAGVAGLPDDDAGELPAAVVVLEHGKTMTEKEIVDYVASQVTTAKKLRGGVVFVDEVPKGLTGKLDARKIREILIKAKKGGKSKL
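Purified P. pyralis luciferase, 10 nM final, with Km-level 10 uM D-luciferin and 10 uM ATP in 50 mM Tris acetate pH 7.5, 10 mM Mg acetate, 0.01% Tween-20, 0.05% BSA; 6-point qHTS titration about 60 µM downward; luminescence read.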
SMN2 splice up – enhancers of SMN2 splice variant expression. HEK293 SMN2-luciferase splicing reporter, luminescence, 30-36 h. Potency, µM (top dose mostly 46.1 µM), inactives show at the highest dose activity change, positive = activation, usual class: activators. actives 2.8% (n = 210,000); note: % of control where 0% means no effect; nearly all actives have a fitted effect of over 55% in size
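HEK293 cells carry an SMN2 minigene-luciferase reporter in which exon 7 inclusion puts luciferase in frame. Cells were seeded at 2000 cells/well, attached for 10-12 hours, then exposed to compounds for 30-36 hours at 37C before ONE-Glo luminescence.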
NPC1 promoter act – NPC1 promoter activation. Huh7 NPC1 promoter luciferase reporter, 24 h. Potency, µM (titrated, usually from 9.22 µM), for inactives: at the highest dose activation, actives largely listed as activators. actives 2.4% (n = 320,000); note: % of control where 0% means no effect; nearly all actives have a fitted effect of over 60% in size
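Quantitative HTS used a cell-based reporter: Huh7 cells stably bearing the NPC1 promoter upstream of luciferase were treated with compounds for 24 h, and promoter activation was read as luminescence.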
KinaseGlo FLuc – counter-screen: inhibitors of Kinase-Glo firefly luciferase; Q27757; Kinase-Glo luciferase, ATP luminescence, 8 min; Potency, µM (series often up to 38.3 µM), inactives show at the highest dose activity change, negative = inhibition, hits mostly inhibitors; actives 0.28% (n = 200,000); AID 1379; note: % is set by controls: 0 for no effect and ±100 for the full control effect; nearly all actives have a fitted effect of over 60% in size
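Compounds were added to a substrate mix at pH 7.2 (50 mM imidazole, 10 uM ATP, within the enzyme's linear range), followed by Kinase-Glo detection reagent; luminescence was measured after 8 minutes at ambient temperature.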
ELG1 genotox – inducers of genotoxicity in HEK293T ELG1-luciferase cells; Potency, µM (doses to about 46 µM), for the others: at the top dose activity change, positive = activation, hits mostly activators; actives 1.3% (n = 330,000); HEK293T ELG1-luciferase reporter, luminescence, 16 h; note: % of control where 0% means no effect; nearly all actives have a fitted effect of over 60% in size
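Genotoxic stress is detected as increased luminescence from luciferase-tagged ELG1 in HEK293T cells, measured with ONE-Glo after a 16 hr treatment at 37 °C.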
Starred values were filed as active, the others as inactive; [ ] = another dose, or the depositor's remark. Calls come from the whole dose curve; as a rule, active = well fitted curve in the direction sought with a large enough effect; inconclusive = small, poorly fitted or top-dose-only effect, or another doubt; inactive = no such curve, though single readings can be large; an effect the other way counts as inactive or inconclusive. Potency is the fitted concentration of half-maximal effect.

`C/C=C/C=C/C=O` gave SMN2 splice up 0.9%.
Screening COc1ccc(/C=N/NC(=O)CCn2nnc3ccccc32)cc1 returned Rab9 promoter act 0.8%, FLuc modulator 13.5µM*, NPC1 promoter act -4.3% and ELG1 genotox 3.5%.
Screening CCOC(=O)c1c(C)[nH]c(C(=O)CSc2ccc(Cl)cc2)c1C returned Rab9 promoter act inconclusive, FLuc modulator 6.01µM*, SMN2 splice up 11.2µM*, NPC1 promoter act inconclusive, KinaseGlo FLuc -1.8% and ELG1 genotox inconclusive.
`COc1ccc(-n2nc(C(=O)N3CCN(c4cccc(C)c4C)CC3)c3c4ccccc4n(C)c3c2=O)cc1Cl` gave FLuc modulator -7.0% and SMN2 splice up -1.7%.
Screening Cc1cccc(NC(=O)Nc2cccc(C)n2)n1 returned Rab9 promoter act inconclusive, FLuc modulator 16.9µM*, SMN2 splice up 7.9%, NPC1 promoter act 20.3%, KinaseGlo FLuc -4.5% and ELG1 genotox 2.9%.
`O=C(NCCOCCO)C(=O)Nc1c2c(nn1-c1ccc(F)cc1)CSC2` gave FLuc modulator -10.1%.
`CCc1ccc(NCc2cc3ccc(OC)cc3n(CC(=O)Nc3ccccc3OC)c2=O)cc1` gave FLuc modulator 1.9%.
Screening CCCCNc1nc(C)nc2c1nc(-c1ccccc1)n2CC1CCN(C)CC1 returned SMN2 splice up -16.1% and KinaseGlo FLuc -0.1%.
Screening COCCNC(=O)/C(C#N)=C/c1cc(C)n(-c2ccc(C)cc2)c1C returned Rab9 promoter act 1.58µM*, FLuc modulator 0.953µM*, NPC1 promoter act 1.58µM*, KinaseGlo FLuc -7.2% and ELG1 genotox 4.11µM*.
For Cc1nc2ccc(NC(=O)Cc3cccc(F)c3)cc2s1 the results were Rab9 promoter act 29.9%, FLuc modulator 19µM*, SMN2 splice up 26.8%, NPC1 promoter act 21.2%, KinaseGlo FLuc 1.8% and ELG1 genotox 12.0%.
O=C(c1ccc(CSc2ccc(Cl)cc2)cc1)N1CCCC1 was read as Rab9 promoter act inconclusive, FLuc modulator 19µM*, SMN2 splice up 7.5%, NPC1 promoter act 24.2%, KinaseGlo FLuc -0.4% and ELG1 genotox 10.1%.
Cc1ccc2oc(C(=O)NCC(c3ccc(Cl)cc3)N3CCOCC3)c(C)c2c1 (stereo unspecified) was read as FLuc modulator 0.5%.
Cc1ccc(NC(=O)CCNC(=O)Cn2ccc3ccccc3c2=O)cc1F was read as Rab9 promoter act inconclusive, FLuc modulator 16.9µM*, NPC1 promoter act 29.1% and ELG1 genotox inconclusive.
Screening O=C(CN1C(=O)CC(c2ccco2)Sc2ccccc21)Nc1cccc(C(F)(F)F)c1 (stereo unspecified) returned FLuc modulator -13.1% and SMN2 splice up -11.2%.
CC(=O)c1cccc(S(=O)(=O)NC2CCCCCC2)c1 was read as Rab9 promoter act -0.7%, FLuc modulator -2.8%, SMN2 splice up 0.9%[1.84 µM], NPC1 promoter act -0.7%, KinaseGlo FLuc 0.4% and ELG1 genotox 1.2%.
`Cc1sc2ncn(CC(=O)N3CCN(c4ccc(Cl)cc4)CC3)c(=O)c2c1S(=O)(=O)N1CCN(c2ncccn2)CC1` gave FLuc modulator -2.3% and SMN2 splice up 7.6%.
`NC(=O)C1CCN(c2nc(-c3ccc(N4CCCCC4)nc3)cs2)CC1` gave FLuc modulator 4.78µM*.
Screening Cc1ccc(S(=O)(=O)N=Nc2c(O)[nH]c3cc(O)c(C(=O)O)cc23)cc1 returned SMN2 splice up -8.9%[9.22 µM] and KinaseGlo FLuc -2.3%[7.66 µM].
Screening CCc1cc2c(cc3c(=O)n(CC(=O)NC4CCC(C)CC4)nc(CC)n32)s1 (stereo unspecified) returned FLuc modulator -0.9% and SMN2 splice up -19.5%.

Screening results (PubChem BioAssay)
